Some structures have more than one record in an assay (separate samples or runs), and their calls can disagree. The source made the active and inactive calls. The calls were made as follows: active = hit-call score of the fitted dose curve at least 0.9, where 1 is the maximum; inactive = score below 0.9.

A short description of this assay: ATG_DR4_LXR_CIS: Attagene CIS-FACTORIAL HepG2 Assay for human Liver X Receptor (LXR), DR4 submotif (AID 2282929). Conditions: HepG2 Attagene DR4 cis-reporter, mRNA transcription; actives raise or lower the signal. On the procedure: ATG_CIS is a cell-based, multiplexed-readout assay that uses HepG2, a human liver cell line, with measurements taken at 24 hours after chemical dosing in a 24-well plate.ATG_DR4_LXR_CIS is one of 52 assay component(s) measured or calculated from the ATG_CIS assay. It is designed to make measurements of mRNA induction, a form of inducible reporter, as detected with fluorescence intensity signals by Reverse transcription polymerase chain reaction (RT-PCR) and Capillary electrophoresis technology.Data from the assay component ATG_DR4_LXR_CIS was analyzed into 1 assay endpoint. This assay endpoint, ATG_DR4_LXR_CIS, was analyzed with bidirectional fitting relative to DMSO as the negative control and baseline of activity. Using a type of inducible reporter, measures of mRNA for gain or loss-of-signal activity can be used to understand the reporter gene at the transcription factor-level as they relate to the gene NR1H2 and NR1H3. Furthermore, this assay endpoint can be referred to as a primary readout, because this assay has produced multiple assay endpoints where this one serves a reporter gene function. To generalize the intended target to other relatable targets, this assay endpoint is annotated to the nuclear receptor intended target family, where the subfamily is non-steroidal.
Human liver HepG2 cells are transiently transfected with multiple reporter transcription units (MRTUs) in 6-well plates using FuGene 6 reagent (Roche; 3 ml FuGene/1 mg DNA). The MRTU constructs are regulated by a cis-regulating element (promoter). […] A major difference between the CIS and TRANS system is that in CIS activities of endogenous TFs are measured, whereas the TRANS assay evaluates changes in activities of exogenous, chimeric NR-Gal4 proteins. […] At the end of 24 hour incubation, total RNA was isolated using TriZol reagent (Invitrogen). The isolated RNA is then reverse-transcribed using oligo(dT) primer and Mo-MLV reverse transcriptase (Invitrogen) with DNAse I (Ambion) treatment for 30 min. The one-tenth of the produced cDNA was amplified by PCR using Taq DNA polymerase (Invitrogen) and two reporter sequence-specific primers. The PCR products were fluorescently labeled by primer extension with 6-arboxyfluorescein (6-FAM) 5'-labeled reporter sequence-specific primer (2 min at 95 C, 20 s at 68 C and 10 min at 72 C) and these products were digested with 5U of HpaI (New England Biolabs) for 2h at 37 C. The fragments were purified using Qiaquick PCR columns (Qiagen), analyzed on an ABI 3130xL genetic analyzer (Applied Biosystems) with peak positions identified by using a set of X-rhodamine (ROX)-labeled MapMarker1000 molecular weight standards (BioVentures). The raw capillary electrophoresis data was processed using Attagraph software (Attagene).
`Cc1ccn2nc(S(=O)(=O)Nc3c(F)cccc3F)nc2n1`: the outcome was inactive. Still for that read-out and setting: for `COP(=O)(NC(C)=O)SC` (stereo not given) the value was “inactive”. Regarding `CCOC(=O)COc1cc(-c2nn(C)c(OC(F)F)c2Cl)c(F)cc1Cl`, the compound was classed as inactive. On the same count and under the same terms, for `CSc1nc(NC(C)C)nc(NC(C)C)n1` the value was “inactive”; for `C=C(C)[C@H]1Cc2c(ccc3c2O[C@@H]2COc4cc(OC)c(OC)cc4[C@@H]2C3=O)O1`, “inactive”.

With `CC(C)N(C(=O)SCC(Cl)=C(Cl)Cl)C(C)C`, the call was inactive. In the case of `CCC(CC)Nc1c([N+](=O)[O-])cc(C)c(C)c1[N+](=O)[O-]`, the AC50 was 37.9 µM (active). `CN(C)[C@@H]1C(=O)C(C(N)=O)=C(O)[C@@]2(O)C(=O)C3=C(O)c4c(O)cccc4[C@@](C)(O)[C@H]3[C@H](O)[C@@H]12`: the outcome was inactive. Turning to `CCOP(=S)(OCC)Oc1cc(C)nc(C(C)C)n1`, the AC50 was 50 µM (active). `O=C(O)c1cc(Oc2ccc(C(F)(F)F)cc2Cl)ccc1[N+](=O)[O-]`: the compound was classed as inactive. `CNC(=O)Oc1cccc2c1OC(C)(C)O2`: the result was inactive. Regarding `CCc1cccc(C)c1N(C(=O)CCl)C(C)COC` (stereo not given), the AC50 is 32.1 µM (active).

In the case of `CN1COCN(Cc2cnc(Cl)s2)C1=N[N+](=O)[O-]`, the compound was classed as inactive. Same read-out and setting: the result for `COc1cc(OC)nc(Sc2cccc(Cl)c2C(=O)O)n1` reads “inactive”. Turning to `CCCOCC(=Nc1ccc(Cl)cc1C(F)(F)F)n1ccnc1`, the AC50 is 1.39 µM (active).

With `CCOP(=S)(OCC)OC(Cl)C(Cl)(Cl)Cl` (stereo not given), the compound was classed as inactive. Take `COc1ccc(C(=CC(=O)N2CCOCC2)c2ccc(Cl)cc2)cc1OC`: the result was inactive. Still for that read-out and setting: for `CCCCOC(=O)[C@@H](C)Oc1ccc(Oc2ccc(C#N)cc2F)cc1` the value was “inactive”; for `CCc1cccc(CC)c1N(COC)C(=O)CCl`, “inactive”; for `CC(Oc1cccc(Cl)c1)C(=O)O` (stereo not given), “inactive”.

In the case of `CCCOc1nn(C(=O)NS(=O)(=O)c2ccccc2C(=O)OC)c(=O)n1C`, the call was inactive. Turning to `O=[N+]([O-])c1cc(C(F)(F)F)c(Cl)c([N+](=O)[O-])c1Nc1ncc(C(F)(F)F)cc1Cl`, the half-maximal activity concentration (AC50) was 11.1 µM (active) and the compound was called inactive. For `CCC(=NOC/C=C/Cl)C1=C(O)CC(C2CCOCC2)CC1=O` (stereo not given), the call was inactive. Same read-out and setting: the result for `CCOP(=O)(NC(C)C)Oc1ccc(SC)c(C)c1` (stereo not given) reads “inactive”. With `CCCSP(=O)(OCC)SCCC`, the compound was classed as inactive. The same measure, in the same setting: the result for `CSc1nnc(C(C)(C)C)c(=O)n1N` reads “inactive”; that for `CCCCN(CC)c1c([N+](=O)[O-])cc(C(F)(F)F)cc1[N+](=O)[O-]`, “inactive”. The same measure, in the same setting: for `CCOP(=S)(OCC)Oc1ccc([N+](=O)[O-])cc1` the value was “inactive”. Turning to `FC(F)C(F)(F)OCC(Cn1cncn1)c1ccc(Cl)cc1Cl` (stereo not given), the AC50 is 50 µM (active). As for `CCOP(=S)(OCC)SCCSCC`, the compound was called inactive. Still for that read-out and setting: for `S=C1NCCN1` the value was “inactive”. The same measure, in the same setting: for `CC[C@H](C)[C@H]1O[C@]2(C=C[C@@H]1C)C[C@@H]1C[C@@H](C/C=C(\C)[C@@H](O[C@H]3C[C@H](OC)[C@@H](O[C@H]4C[C@H](OC)[C@@H](NC)[C@H](C)O4)[C@H](C)O3)[C@@H](C)/C=C/C=C3\CO[C@@H]4[C@H](O)C(C)=C[C@@H](C(=O)O1)[C@]34O)O2` the value was “inactive”.

As for `CCCCOC(=O)c1ccccc1C(=O)O`, the outcome was inactive. Take `CC(C)=CC1C(C(=O)OCN2C(=O)C3=C(CCCC3)C2=O)C1(C)C` (stereo not given): the concentration at half-maximal activity (AC50) is 73.6 µM (active). Take `C#CC(C)(C)NC(=O)c1cc(Cl)cc(Cl)c1`: the compound was called inactive. Same read-out and setting: for `CCOC(=O)CC(SP(=O)(OC)OC)C(=O)OCC` (stereo not given) the value was “inactive”. Regarding `CON=C(C(=O)OC)c1ccccc1CON=C(C)c1cccc(C(F)(F)F)c1`, the AC50 is 24 µM (active). As for `CCOP(=S)(Oc1cnc(C(C)(C)C)nc1)OC(C)C` (stereo not given), the AC50 was 12.9 µM (active).

In the case of `CCOP(=O)(SC(C)CC)N1CCSC1=O` (stereo not given), the call was inactive.

The values above are taken from PubChem BioAssay (EPA / NIEHS).
